# Laboratory results reported in PubChem BioAssay (NCATS).
# Inconclusive results are not listed. Active and inactive are the calls of the source. Calls come from the whole dose curve.
# Experiment: Cytotoxicity counterscreen for inhibitors of SARS-CoV-2 cell entry (AID 1645845); note: nearly all actives have a fitted effect of over 50% in size
# Details: cell viability (SARS-CoV-2 entry assay cells); series mostly up to 57.1 µM; activity change, negative = cytotoxicity: at the top concentration
# Description: Assay Provider: Wei Zheng, Ph.D.
# National Center for Advancing Translational Sciences, National Institute of Health, Rockville, MD.
# SARS-CoV-2 spike protein, within the viral envelope, mediates viral attachment and infection of host cells. The SARS-CoV-2 spike protein specifically binds to the host receptor ACE2 (Angiotensin-converting enzyme 2). This interaction promotes endocytosis of the viral particle, additional events lead to viral-host cell membrane fusion and release of the viral contents, allowing viral replication.
# While SARS-CoV-2 requires BSL-3 facilities for live virus work, pseudo-typed partices (PP) that incorporate SARS-CoV-2 spike proteins without replication elements could facilitate studies on viral entry mechanisms in a BSL-2 setting. This PP cell entry assay could also enable screening of small molecule compound libraries in BSL-2 setting to identify inhibitors of SARS-CoV-2 cell entry. To eliminate false positive compounds, ATP content cytotoxicity assay was screened in the same cell line.
# SEQUENCE No. (e.g., 1, 2, 3, etc.); […] (e.g., Cells, Incubation, Reagent, etc.); VALUE and DESCRIPTION.
# 1. Cells. Seed 1500 HEK293-ACE2 cells (Expi293F with stable expression of human ACE2) in 2 uL/well media (DMEM, 10% FBS, 1x L-glutamine, 1x Pen/Strep, 1 ug/ml puromycin) in white 1536-well assay plates (Greiner #782073).
# 2. Incubation. Incubate at 37 C with 5% CO2 overnight (~16 h).
# 3. Compounds. Dispense 23 nL/well compounds in DMSO via pin transfer.
# 4. Incubation. Incubate for 1 h at 37C 5% CO2.
# 5. Reagent. Dispense 2 uL/well of media (DMEM, 10% FBS, 1x L-glutamine, 1x Pen/Strep, 1 ug/ml puromycin).
# 6. Incubation. Incubate at for 48h at 37C 5% CO2
# 7. Reagent. Dispense 4 uL/well of ATPLite 1step luminescence assay reagent (PerkinElmer #6016739).
# 8. Incubation. Incubate for 15 min at room temperature.
# 9. Detection. Read luminescence signal (Viewlux plate reader, PerkinElmer). Data was normalized with wells containing cells as 100%, and wells without cells (media only control) as 0%.
# % is set by controls: 0 for no effect and ±100 for the full control effect; potency is the fitted concentration of half-maximal effect.
Structure (SMILES),Potency,"activity change, negative = cytotoxicity",outcome
COc1cc2c(Nc3ccc(Cl)c(Cl)c3F)ncnc2cc1OCC1C[C@@H]2CN(C)C[C@@H]2C1 (stereo not given in full),31.6 µM (active),,
C[C@H](CCC(=O)O)[C@H]1CC[C@H]2[C@@H]3[C@H](O)C[C@@H]4C[C@H](O)CC[C@]4(C)[C@H]3CC[C@]12C,,-8.48% (inactive),
CC(=O)OC[C@H]1O[C@@H]([S-])[C@H](OC(C)=O)[C@@H](OC(C)=O)[C@@H]1OC(C)=O.CC[PH+](CC)CC.[Au],3.16 µM (active),,
CC(=O)Nc1c(I)c(C(=O)O)c(I)c(N(C)C(C)=O)c1I,,,inactive
COC(F)(F)C(Cl)Cl,,0.0023% (inactive),
Cn1cc(/C=C2\C(=O)Nc3cccnc32)c2ccccc21,,0.415% (inactive),
CCc1c(-c2ccccc2C)nc2c(C#N)c[nH]n2c1=O,inactive,,
COC1=C2C[C@H](C)C[C@H](OC)[C@H](O)[C@@H](C)/C=C(/C)[C@H](OC(N)=O)[C@@H](OC)/C=C\C=C(\C)C(=O)NC(=CC1=O)C2=O,,-12.2% (inactive),
Nc1nccn2c(C3CCC(C(=O)O)CC3)nc(-c3cc4cccc(Cl)c4[nH]3)c12 (stereo not given),,-11.7% (inactive),
COc1cc(C)[nH]c(=O)c1CN1CCc2c(Cl)cc([C@H](OC)C3COC3)c(Cl)c2C1=O,,-11.1% (inactive),
O=C(Nc1cnn2ccc(N3CCC[C@@H]3c3cc(F)ccc3F)nc12)N1CC[C@H](O)C1,,,inactive
N#CC(O[C@@H]1O[C@H](CO[C@@H]2O[C@H](CO)[C@@H](O)[C@H](O)[C@H]2O)[C@@H](O)[C@H](O)[C@H]1O)c1ccccc1 (stereo not given in full),,-4.69% (inactive),
C=C1[C@H](OC(=O)/C=C(\C)CC)C[C@@H](C(C)C)[C@@H]2[C@H]([C@@H](C)OC(C)=O)C(=O)C[C@@H]12,,,inactive
CCOc1ccc(Cc2cc([C@@H]3O[C@H](CO)[C@@H](O)[C@H](O)[C@H]3O)ccc2Cl)cc1,inactive,,
N[C@H](Cc1cnc[nH]1)C(=O)O,,,inactive
O=C(/C=C/c1ccc(CN(CCO)CCc2c[nH]c3ccccc23)cc1)NO,,0.0093% (inactive),
CCN(CC)C(=O)[C@]1(c2ccccc2)C[C@H]1CN,,,inactive
CC[C@H]1OC(=O)[C@H](C)[C@@H](O[C@H]2C[C@@](C)(OC)[C@@H](O)[C@H](C)O2)[C@H](C)[C@@H](O[C@@H]2O[C@H](C)C[C@H](N(C)C)[C@H]2O)[C@](C)(O)C[C@@H](C)CN(C)[C@H](C)[C@@H](O)[C@]1(C)O,inactive,,
Cc1cc(C)c(CNC(=O)c2cc(-c3ccc(CN4CCOCC4)cc3)cc3c2cnn3C2CCCC2)c(=O)[nH]1,,4.72% (inactive),
FCOC(C(F)(F)F)C(F)(F)F,,-14.9% (inactive),

Structure (SMILES),Potency,"activity change, negative = cytotoxicity",outcome
CCOC(=N)c1nc2ccc3ncnc(Nc4cc(F)c(F)cc4Cl)c3c2s1,,,inactive
CCCCCCCCCC(=O)OCCN1CCN(CC/C=C2/c3ccccc3Sc3ccc(Cl)cc32)CC1,,4.11% (inactive),
CC[C@H]1OC(=O)[C@H](C)[C@@H](O[C@H]2C[C@@](C)(OC)[C@@H](O)[C@H](C)O2)[C@H](C)[C@@H](O[C@@H]2O[C@H](C)C[C@H](N(C)C)[C@H]2O)[C@](C)(OC)C[C@@H](C)C(=O)[C@H](C)[C@@H](O)[C@]1(C)O,,-0.796% (inactive),
CN1c2c(nc(N)[nH]c2=O)NC[C@@H]1CNc1ccc(C(=O)N[C@@H](CCC(=O)O)C(=O)O)cc1,,,inactive [at 5.25 µM]
Oc1cc(O)cc(O)c1,,,inactive
O=C(Cc1cccs1)NC1C(=O)N2C(C(=O)[O-])=C(C[n+]3ccccc3)CSC12 (stereo not given),,-1.17% (inactive),
CO/C1=C/C(C)=C\[C@@H](C)[C@@H](O)[C@@H](C)C/C(C)=C\C=C/[C@H](OC)[C@@H]([C@@H](C)[C@@H](O)[C@H](C)[C@@]2(O)C[C@@H](O)[C@H](C)[C@@H](C(C)C)O2)OC1=O,1.58 µM (active),,
COc1cc2c3c(n(CCCNCCO)c(=O)c2cc1OC)-c1cc2c(cc1C3=O)OCO2,7.94 µM (active),,
COc1cc2c(cc1OC)CN(CCc1ccc(-n3nnc(-c4cc(OC)c(OC)cc4NC(=O)c4cc(=O)c5ccccc5o4)n3)cc1)CC2,,2.79% [at 0.702 µM] (inactive),
C[C@H](NCCc1ccc(O)cc1)[C@H](O)c1ccc(O)cc1,,,inactive
Cn1c(/C=C/CO)c(CO)c2c1C(=O)C=C(N1CC1)C2=O,,0.0045% (inactive),
CC(C)(C)C(=O)OCC(=O)[C@H]1CC[C@H]2[C@@H]3CCC4=CC(=O)CC[C@]4(C)[C@H]3CC[C@]12C,,2.26% (inactive),
NCCCC[C@H](NC(=O)[C@@H]1CCCN1C(=O)[C@@H]1CSSC[C@H](N)C(=O)N[C@@H](Cc2ccccc2)C(=O)N[C@@H](Cc2ccccc2)C(=O)N[C@@H](CCC(N)=O)C(=O)N[C@@H](CC(N)=O)C(=O)N1)C(=O)NCC(N)=O,,1.6% (inactive),
CC[C@@H](Oc1cccc(CN(CCCOc2ccc(OC)cc2)c2nc3ccccc3o2)c1)C(=O)O,,,inactive
COc1cc2c(NC3CCN(C4CCCCC4)CC3)nc(N3CCCN(C(C)C)CC3)nc2cc1OCCCN1CCCCC1,22.4 µM (active),,
C#C[C@]1(O)CC[C@H]2[C@@H]3CCC4=CC(=O)CC[C@@H]4[C@H]3C(=C)C[C@@]21CC,,,inactive
O=C1O[C@H]2[C@H](OC(O)[C@@H]2O)[C@@H]1O (stereo not given in full),,-3.17% [at 114 µM] (inactive),
CONC(=O)Nc1ccc(-c2sc3c(c2CN(C)Cc2ccccc2)c(=O)n(-c2ccccc2)c(=O)n3Cc2c(F)cccc2F)cc1,,,inactive
COc1cccc2c1c(O)c(C(=O)N(C)c1ccc(C(F)(F)F)cc1)c(=O)n2C,,-11.8% (inactive),
CC(OC(=O)OC1CCCCC1)OC(=O)C1=C(CSc2nnnn2CCN(C)C)CS[C@@H]2[C@H](NC(=O)Cc3csc(N)n3)C(=O)N12 (stereo not given in full),,,inactive
